Here are results for 28 compounds from PubChem BioAssay (Tox21).

Results filed as inconclusive are left out. Where a structure was tested more than once in an assay, its records may differ in their call. Calls of active or inactive are those of the source. Unless noted, calls come from the whole dose curve; as a rule, active = well fitted curve in the direction sought with a large enough effect in the repeat runs; inconclusive = weak or mixed curves; inactive = no such curve, though single readings can be large; an effect the other way counts as inactive or inconclusive.

In test [1] the target is Peroxisome proliferator-activated receptor delta (Homo sapiens) (UniProt Q03181). Put plainly: qHTS assay to identify small molecule agonists of the peroxisome proliferator-activated receptor delta (PPARd) signaling pathway (AID 743212; calls by dose curve). In a few lines:
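HEK293H UAS-bla reporter cells, human PPARd system; compounds delivered in DMSO after 5 h plating, then at 37 C. Beta-lactamase FRET read, 2 h RT substrate step.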
In general terms: In qHTS, concentration-response curves come from the screen itself.

Test [2] is described as follows: qHTS assay to identify small molecule antagonists of the peroxisome proliferator-activated receptor delta (PPARd) signaling pathway - cell viability counter screen (AID 743213). Note: nearly all actives have a fitted effect of over 50% in size. Note: potency is the fitted concentration of half-maximal effect. In a few lines:
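CellTiter-Glo was added to PPARd-bla HEK293H wells following 17 h compound treatment in the presence of 300 nM L165041. Luminescence was recorded after 30 min at room temperature.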

Test [3] addresses Peroxisome proliferator-activated receptor delta (Homo sapiens) (UniProt Q03181). Nature of the test: qHTS assay to identify small molecule antagonists of the peroxisome proliferator-activated receptor delta (PPARd) signaling pathway (AID 743215; active = well fitted inhibition curve with a large enough effect in the signal ratio in the repeat runs, not every such curve was filed as active; the % refers to the signal ratio;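 note: cells stimulated with agonist L165041 at 300 nM final during compound exposure; series mostly up to about 62 µM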). In a few lines: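 Antagonist-mode beta-lactamase reporter screen: HEK293H cells with UAS-bla under PPARd control, stimulated by 300 nM L165041 (final) alongside test compound for 17 h at 37 C, then FRET fluorescence after 2 h substrate incubation.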

The nature of test [4]: qHTS assay to identify small molecule agonists of the farnesoid-X-receptor (FXR) signaling pathway - cell viability counter screen (AID 743218). Note: nearly all actives have a fitted effect of over 45% in size. Note: potency is the fitted concentration of half-maximal effect. In a few lines: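 In GeneBLAzer FXR-UAS-bla HEK 293T cells, compounds act for 16 h at 37 C. Cell viability is then scored in the reporter wells by CellTiter-Glo, 30 min at RT, luminescence.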
The nature of test [5]: qHTS assay to identify small molecule antagonists of the farnesoid-X-receptor (FXR) signaling pathway - cell viability counter screen (AID 743221; active = well fitted cell-killing curve with a large enough effect in the repeat runs, not every such curve was filed as active; note: nearly all actives have a fitted effect of over 50% in size; note: potency is the fitted concentration of half-maximal effect). In a few lines: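 Cytotoxicity counter screen run in the FXR-bla reporter wells: HEK 293T cells exposed to compound with 50 uM (final) chenodeoxycholic acid for 16 h, 37 C, then viability measured by CellTiter-Glo luminescence after 30 min, room temperature.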

In test [6] the target is Vitamin D3 receptor (Homo sapiens) (UniProt P11473). Nature of the test: qHTS assay to identify small molecule agonists of the vitamin D receptor (VDR) signaling pathway (AID 743222; calls by dose curve). In a few lines: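 Agonist activity measured in VDR-bla reporter cells. Exposure 16 h, 37C, 5% CO2; detection by B/G FRET substrate, 2 h RT.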
Vitamin D3 receptor (Homo sapiens), sequence (P11473 whole entry, looked up): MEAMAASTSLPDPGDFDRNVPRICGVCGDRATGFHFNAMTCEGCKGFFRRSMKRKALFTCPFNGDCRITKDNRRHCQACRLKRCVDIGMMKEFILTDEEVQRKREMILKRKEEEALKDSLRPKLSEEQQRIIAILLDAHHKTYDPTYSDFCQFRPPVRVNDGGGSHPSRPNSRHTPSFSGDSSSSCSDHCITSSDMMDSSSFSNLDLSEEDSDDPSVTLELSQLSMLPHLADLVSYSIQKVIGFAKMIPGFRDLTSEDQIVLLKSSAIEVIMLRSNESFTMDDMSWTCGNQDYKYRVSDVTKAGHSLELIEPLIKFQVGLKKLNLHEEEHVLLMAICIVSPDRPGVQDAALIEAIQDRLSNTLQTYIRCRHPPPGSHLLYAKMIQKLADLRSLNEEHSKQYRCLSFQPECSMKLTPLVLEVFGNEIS
The target is the same in test [7]. Put plainly: qHTS assay to identify small molecule antagonists of the vitamin D receptor (VDR) signaling pathway (AID 743223; active = well fitted inhibition curve with a large enough effect in the signal ratio in the repeat runs, not every such curve was filed as active; the % refers to the signal ratio). In a few lines:
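Antagonist mode: compound added to VDR-bla cells alongside agonist 1alpha,25-dihydroxyvitamin D3 (3 nM final), incubation 16 h at 37C. Read-out is LiveBLAzer FRET fluorescence, 2 h at room temperature.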

Test [8] in a line: qHTS assay to identify small molecule agonists of the vitamin D receptor (VDR) signaling pathway - cell viability counter screen (AID 743224). Note: nearly all actives have a fitted effect of over 50% in size. Note: potency is the fitted concentration of half-maximal effect. In a few lines: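 VDR-bla cell line, quantitative HTS format; 16 h compound incubation (37C, 5% CO2); ATP-based CellTiter-Glo luminescence measured in the reporter assay wells.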
The target of test [9] is Bile acid receptor (Homo sapiens) (UniProt Q96RI1). Nature of the test: qHTS assay to identify small molecule antagonists of the farnesoid-X-receptor (FXR) signaling pathway (AID 743217; active = well fitted inhibition curve with a large enough effect in the signal ratio in the repeat runs, not every such curve was filed as active; the % refers to the signal ratio). In a few lines:
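Beta-lactamase reporter under UAS control in HEK 293T cells; compound exposure 16 h at 37 °C in the presence of chenodeoxycholic acid (50 uM final); signal from B/G FRET substrate after 2 h at room temperature.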

For test [10] the target is unchanged. Nature of the test: qHTS assay to identify small molecule agonists of the farnesoid-X-receptor (FXR) signaling pathway (AID 743220; active = well fitted activation curve with a large enough effect in the signal ratio in the repeat runs, not every such curve was filed as active; the % refers to the signal ratio). In a few lines:
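Beta-lactamase reporter under UAS control in GeneBLAzer FXR HEK 293T cells (5000/well) measured with LiveBLAzer FRET substrate after 2 h at room temperature. Compound exposure lasted 16 h at 37C.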

Bile acid receptor (Homo sapiens), sequence (Q96RI1 whole entry, looked up): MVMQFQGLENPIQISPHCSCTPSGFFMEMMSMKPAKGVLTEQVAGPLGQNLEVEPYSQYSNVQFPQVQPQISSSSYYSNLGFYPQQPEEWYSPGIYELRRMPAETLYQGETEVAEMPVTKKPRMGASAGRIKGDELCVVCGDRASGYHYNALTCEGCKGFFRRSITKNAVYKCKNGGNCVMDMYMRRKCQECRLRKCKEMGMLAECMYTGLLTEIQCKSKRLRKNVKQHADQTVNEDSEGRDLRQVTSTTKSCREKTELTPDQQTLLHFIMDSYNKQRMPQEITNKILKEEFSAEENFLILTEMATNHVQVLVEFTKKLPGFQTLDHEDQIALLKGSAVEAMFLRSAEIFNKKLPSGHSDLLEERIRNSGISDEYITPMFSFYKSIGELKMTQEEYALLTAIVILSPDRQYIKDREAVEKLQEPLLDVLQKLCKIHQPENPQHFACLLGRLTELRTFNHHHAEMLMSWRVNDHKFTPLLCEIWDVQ
Peroxisome proliferator-activated receptor delta (Homo sapiens), sequence (Q03181 whole entry, looked up): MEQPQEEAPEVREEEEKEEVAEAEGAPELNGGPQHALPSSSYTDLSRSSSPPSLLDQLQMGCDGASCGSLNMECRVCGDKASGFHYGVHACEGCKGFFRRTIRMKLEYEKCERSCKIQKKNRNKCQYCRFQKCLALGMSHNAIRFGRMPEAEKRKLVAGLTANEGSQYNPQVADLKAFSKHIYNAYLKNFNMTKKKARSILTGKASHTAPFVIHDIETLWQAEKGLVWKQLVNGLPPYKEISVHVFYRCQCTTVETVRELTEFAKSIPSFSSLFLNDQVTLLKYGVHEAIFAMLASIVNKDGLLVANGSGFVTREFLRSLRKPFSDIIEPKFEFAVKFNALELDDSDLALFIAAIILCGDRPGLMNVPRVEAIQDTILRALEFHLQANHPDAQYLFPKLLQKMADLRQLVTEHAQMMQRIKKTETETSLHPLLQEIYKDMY

Regarding `O=Cc1ccco1`, the Potency entry in test [1], in test [2], in [3], in test [4], in [5] and in test [8] was “inactive” in each case. For the same compound, the outcome in [6] and in [7] was inactive.
Consider `C1=Cc2cccc3cccc1c23`, for which the Potency result in test [1], in test [2], in test [3], in test [4], in [5] and in test [8] was “inactive” each time. The compound was called inactive in test [6] and in test [7].
Turning to `CCOc1cc(Oc2ccc(C(F)(F)F)cc2Cl)ccc1[N+](=O)[O-]`, the Potency entry in test [1], in test [2], in test [9], in test [5] and in test [8] was “inactive” each time.
As for `NNC(=S)NN`, the Potency entry in test [1], in test [2], in test [3], in test [4], in [5] and in test [8] was “inactive” throughout. The result in test [6] and in [7] was inactive.
Regarding `CCCCCCCCC(=O)NCc1ccc(O)c(OC)c1`, the Potency result in test [1], in [2], in [3], in [4], in [5] and in [8] was “inactive” each time. The outcome in test [6] and in test [7] was inactive.
For `c1ccc(P(c2ccccc2)c2ccccc2)cc1`, the Potency entry in test [1], in test [2], in test [3], in [4], in [5] and in [8] was “inactive” in each case. Also, the outcome in test [6] and in test [7] was inactive.
`CCCCCc1cc(O)cc(O)c1`: the Potency entry in [1], in [2], in test [9], in test [4], in test [5] and in test [8] was “inactive” in each case. Further, the outcome in test [6] and in [7] was inactive.
For the compound `Oc1cc(Cl)ccc1Cl`, the Potency entry in test [1], in test [2], in test [3], in [4], in test [5] and in test [8] was “inactive” in each case. The result in [6] and in [7] was inactive.
As to `CCC(=O)O[C@H]1CC[C@H]2[C@@H]3CCC4=CC(=O)CC[C@]4(C)[C@H]3CC[C@]12C`, the Potency result in test [1], in test [2], in [3] and in [5] was “inactive” throughout. Further, the Potency in [4] is 54.9 µM (active) and inactive; in test [8], 12.3 µM (active) and inactive.
With `Nn1cnnc1`, the Potency entry in test [1], in test [2], in test [3], in [4], in [5] and in test [8] was “inactive” each time. The result in test [6] and in test [7] was inactive.
In the case of `COc1ccc(C=O)cc1`, the Potency result in [1], in test [2], in test [3], in [4], in [5] and in [8] was “inactive” each time. Further, the outcome in [6] and in test [7] was inactive.
Take `O=C(CCl)c1ccccc1`: the Potency result in test [1], in test [2], in [3], in [4], in [5] and in test [8] was “inactive” each time. For the same compound, the call in test [6] and in [7] was inactive.
With `CCCCOCCOP(=O)(OCCOCCCC)OCCOCCCC`, the Potency result in test [1], in test [2], in test [3], in [4], in [5] and in [8] was “inactive” throughout. Moreover, the result in test [6] and in [7] was inactive.
`Cc1c(COC(=O)[C@@H]2[C@H](/C=C(\Cl)C(F)(F)F)C2(C)C)cccc1-c1ccccc1`: the Potency entry in test [1], in test [2], in test [4], in test [5] and in test [8] was “inactive” in each case. Further, the compound was classed as inactive in test [10], in test [6] and in test [7].
`Cc1ccccc1[N+](=O)[O-]`: the Potency result in test [1], in test [2], in test [4], in test [5] and in test [8] was “inactive” in each case. The call in [6] and in [7] was inactive.
Turning to `O=[N+]([O-])c1cccc2ccccc12`, the Potency entry in test [1], in test [2], in test [3], in [4], in test [5] and in [8] was “inactive” throughout.
Regarding `COc1ccc(C(CN(C)C)C2(O)CCCCC2)cc1` (configuration not stated), the Potency result in [1], in test [2], in test [3], in test [4], in [5] and in test [8] was “inactive” each time. The call in test [6] and in test [7] was inactive.
For the compound `C=CCN(CC=C)C(=O)C(Cl)Cl`, the Potency entry in test [1], in [2], in [3], in test [4], in [5] and in [8] was “inactive” in each case. Further, the outcome in test [6] and in test [7] was inactive.
Turning to `CCOc1cc(C=O)ccc1O`, the Potency result in test [1], in test [2], in test [3], in test [4], in test [5] and in test [8] was “inactive” throughout. In addition, the call in test [6] and in test [7] was inactive.
Regarding `Nc1ccc(-c2ccccc2)cc1`, the Potency entry in [1], in test [2], in test [3], in [4], in [5] and in [8] was “inactive” each time. Moreover, the compound was called inactive in test [6] and in [7].
In the case of `O=P(Oc1ccccc1)(Oc1ccccc1)Oc1ccccc1`, the Potency result in test [1], in test [2], in [3], in [4], in test [5] and in test [8] was “inactive” in each case. The call in [6] and in [7] was inactive.
With `O=S(=O)(Oc1ccc(Cl)cc1)c1ccc(Cl)cc1`, the Potency entry in test [1], in [2], in [3], in test [4], in test [5] and in test [8] was “inactive” in each case. Further, the outcome in [6] and in test [7] was inactive.
With `C=CC(=O)OCCO`, the Potency result in [1], in [2], in [3], in test [4], in test [5] and in test [8] was “inactive” each time. For the same compound, the call in test [6] and in [7] was inactive.
With `COP(=S)(OC)Oc1cc(Cl)c(Cl)cc1Cl`, the Potency entry in test [1], in test [2], in test [3], in test [4], in [5] and in test [8] was “inactive” each time.
For the compound `COC(=O)c1sccc1S(=O)(=O)NC(=O)Nc1nc(C)nc(OC)n1`, the Potency entry in test [1], in test [2], in test [3], in test [4], in test [5] and in test [8] was “inactive” in each case. For the same compound, the compound was called inactive in test [6] and in [7].
Consider `CCCCCCOC(=O)c1ccccc1C(=O)OCCCCCC`, for which the Potency entry in [1], in test [2], in [3], in [4], in [5] and in test [8] was “inactive” throughout.
Consider `Oc1cc(Cl)ccc1Oc1ccc(Cl)cc1Cl`, for which the Potency result in [1] and in test [3] was “inactive” throughout. Besides, the Potency in test [2] was 28 µM (active) and inactive; in test [4] it was 42.1 µM (active); in test [5], 56.2 µM (active); in test [8], 20 µM (active). Moreover, the call in test [6] and in [7] was inactive.
As for `O=C1C=CC(=O)C=C1`, the Potency entry in test [2], in [5] and in test [8] was “inactive” in each case.
